Screening results from PubChem BioAssay.
The full list was thinned out, with hits kept by preference.
PKM2 inhibitor: qHTS Assay for Inhibitors of Human Muscle isoform 2 Pyruvate Kinase. Potency, µM (doses to about 57.5 µM), inactives show top-dose activity change, negative = inhibition, actives largely listed as inhibitors. 260,000 tested, 0.058% active. purified PKM2, ATP generation, Kinase-Glo luminescence; also: potency is read from the fitted curve at half-maximal effect; nearly all actives have a fitted effect of over 60% in size
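Enzyme run at intermediate activity with final 0.1 mM ADP, 0.5 mM PEP (50 mM imidazole pH7.2, 50 mM KCl, 7 mM MgCl2), incubated 1 h at r.t. ATP formed read by Kinase-Glo luminescence, normalized to no-enzyme (full inhibition) and uninhibited wells.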
PKM2 inh CRC: Confirmation Concentration-Response Assay for Inhibitors of Human Muscle isoform 2 Pyruvate Kinase; shares compounds with PKM2 inhibitor; purified hPK-M2, Kinase-Glo ATP luminescence, 1 h; Potency, µM (titrated, usually from 57.5 µM), without a hit: top-dose activity change, negative = inhibition, most hits filed as inhibitors; 55 tested, 50% active
PKM2 FLuc cs: Secondary assay for Inhibitors of Human Pyruvate Kinase M2 isoform: FLuc Counterscreen; shares compounds with PKM2 inhibitor; Kinase-Glo firefly luciferase, luminescence, 8 min; Potency, µM (series often up to 57.5 µM), inactives show at the highest dose activity, negative = inhibition, actives largely listed as inhibitors; 55 tested, 30% active; AID 2265, 2010
PKM2 inh LDH: Secondary assay for Inhibitors of Human Pyruvate Kinase M2 isoform; shares compounds with PKM2 inhibitor; purified hPK-M2, LDH-coupled NADH fluorescence kinetic; Potency, µM (doses to about 57.5 µM), for the others: top-dose activity change, negative = inhibition, most hits filed as inhibitors; 55 tested, under 10 active; AID 2267, 2010
Active calls of the source: *; ? = inconclusive. Calls follow the shape of the dose curve; as a rule, active = well fitted curve in the direction sought with a large enough effect; inconclusive = small, poorly fitted or top-dose-only effect, or another doubt; inactive = no such curve, though single readings can be large; an effect the other way counts as inactive or inconclusive.

SMILES	PKM2 inhibitor	others
O=C1c2ccccc2C(=O)N1SC1CCCCC1	35.2%
Nn1c(COc2ccc(Cl)cc2)n[nH]c1=S	78.6%
O=c1c2ccccc2[se]n1-c1ccccc1	6.31µM*	PKM2 inh CRC=5.8µM*;PKM2 FLuc cs=20.6µM*;PKM2 inh LDH=?
COc1cc(OC)c(OC)cc1CN1CCN(C(=O)Cc2ccccc2)CC1	32.1%
Cc1ccccc1N(CC(=O)NC1CCCC1)C(=O)c1csnn1	58.4%
